In the library only some 19% were active in any assay of this set; here they are far more common.
DT40 TDP1 no CPT = qHTS for Inhibitors of human tyrosyl-DNA phosphodiesterase 1 (TDP1): qHTS in cells in absence of CPT. DT40 Tdp1-/- hTDP1 cells, no CPT, ATP luminescence, 48 h. Potency, µM (titrated, usually from 46.2 µM), inactives show at the highest dose activity change, negative = growth inhibition, usual class: inhibitors. hit rate 15% among 420,000; further: potency means the concentration at half of the fitted maximal effect; nearly all actives have a fitted effect of over 55% in size
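Stably hTDP1-transfected Tdp1-null chicken DT40 cells were treated with library compounds minus camptothecin and grown for at least 48 hr at 37 °C, after which cellular ATP was quantified by luminescence.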
HT1080 IDH1KD tx = HT-1080 IDH1 knockdown cell toxicity (counter line) | HT-1080 IDH1 knockdown viability, ATP luminescence, 48 h | Potency, µM (titrated, usually from 46.1 µM), inactives show top-dose activity, negative = toxicity, actives largely listed as cytotoxic | hit rate 2% among 360,000;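 further: potency means the concentration at half of the fitted maximal effect; 0% = DMSO wells and -100% = cell-free medium wells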
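Knockdown cells (IDH1KD HT-1080) received compounds 2 h after plating at 750 cells/well and were kept 48 h at 37 °C in 5% FBS RPMI. A CellTiter-Glo luminescence read gave % activity for curve fitting.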
ELG1 DNA repair = blocks ELG1-dependent DNA repair in HEK293T cells; Potency, µM (series often up to 46.1 µM), inactives show top-dose activity change, negative = inhibition, hits mostly inhibitors; hit rate 2.3% among 330,000; HEK293T ELG1-luciferase reporter, luminescence, 16 h; DNA damage induced by 5-fluorouridine; further: potency means the concentration at half of the fitted maximal effect; nearly all actives have a fitted effect of over 55% in size
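DMSO vehicle served as the neutral condition. Each well held 2,000 cells given 5-fluorouridine plus compound; after 16 hr at 37 °C/5% CO2, ONE-Glo was added and luciferase measured 30 min later.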
HT1080NT lethal = kills 2HG-producing HT-1080-NT fibrosarcoma cells; HT-1080-NT fibrosarcoma viability, CellTiter-Glo ATP luminescence, 48 h; Potency, µM (series often up to 46.1 µM), inactives show top-dose activity, negative = less viability, hits mostly cytotoxic; hit rate 1.6% among 360,000;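 further: NT is the 2HG producing partner of a matched IDH1 knockdown line; potency means the concentration at half of the fitted maximal effect; 0% = DMSO-treated cells and -100% = media-only wells without cells; nearly all actives have a fitted effect of over 55% in size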
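Luminescent CellTiter-Glo readout after 48 hours of compound exposure at 37 degrees C defined viability of HT-1080-NT cells. Activity was normalized to DMSO wells and cell-free media wells; concentration-response curves were fitted and assigned curve classes.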
IL1B secr inh = inhibitors of inflammasome signaling (IL-1 beta secretion); hit rate 4.7% among 360,000; AID 743279; activity change, % at 57.5 µM; THP-1 LPS/ATP IL-1B secretion, AlphaLISA, 16 h; hits give low values; in the data active means activity change below about -50%; inconclusive means mostly about -30% to -49%
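THP-1 cells pretreated 1 hr with compounds (up to 57.5 uM final), then stimulated with LPS (250 ng/mL final) plus ATP (1.25 mM final); secreted IL-1B measured by AlphaLISA after 16 hr, decreased signal indicating inhibition.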
DT40 TDP1 CPT = growth inhibition of DT40 Tdp1-/-;hTDP1 cells with camptothecin (screen for TDP1 inhibitors) | chicken DT40 Tdp1-/-;hTDP1 cells + 20 nM CPT, ATP luminescence, 48 h | AID 686979 | Potency, µM (doses to about 46.2 µM), for inactives: top-dose activity change, negative = growth inhibition, actives largely listed as inhibitors | hit rate 12% among 420,000; further: potency means the concentration at half of the fitted maximal effect; nearly all actives have a fitted effect of over 55% in size
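Chicken DT40 Tdp1-/- cells complemented with human TDP1, 400 cells/well, exposed to compounds plus 20 nM camptothecin for at least 48 h at 37 C; viability read as ATP content by CellTiter-Glo luminescence.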
* = called active by the depositor; ? = inconclusive; / = no result shown; [ ] = remark or other dose. Unless noted, the call rests on the fitted dose curve; in most records, active means well fitted curve in the direction sought with a large enough effect; inconclusive means small, poorly fitted or top-dose-only effect, or another doubt; inactive means no such curve, though single readings can be large; an effect the other way counts as inactive or inconclusive. Unless noted, on the % scale 0 is the no-effect control and ±100 the full control effect.

SMILES | DT40 TDP1 no CPT | HT1080 IDH1KD tx | ELG1 DNA repair | HT1080NT lethal | IL1B secr inh | DT40 TDP1 CPT
CN(C)c1cccc(F)c1C(=O)NC(=O)Nc1ccc(Cl)cc1 | 6.5µM* | ? | / | ? | 33 | 5.2µM*
COc1ccc(OCC(=O)Nc2cccc3ncccc23)cc1 | -19% | 6%[9.24 µM] | -11% | 9% | -18 | ?
COc1ccc2c(c1)c1c(c(=O)n(-c3ccccc3C)c(=O)n1CC(=O)NCc1ccc(C)cc1)n2C | 13µM* | / | / | / | / | 21µM*
CC(C)(C)C(=O)Nc1ccc2nc(SCC(=O)N3CCOCC3)sc2c1 | ? | / | / | / | / | -6%
COc1cc(NC(=O)CNS(=O)(=O)c2cccs2)cc(OC)c1OC | -22% | / | / | / | / | -3%
Cc1ccc2cc(C=C(C#N)C#N)c(N3CCCCC3)nc2c1 | ? | ? | 15% | ? | -1 | ?
CCC(CO)Nc1ccn2nc(-c3cc(OC)c(OC)c(OC)c3)cc2n1 (centres undefined) | 15µM* | -17% | / | -16% | ? | ?
COCCNc1nc(NCc2cccc(OC)c2)c2sc(-c3ccccc3)cc2n1 | 13µM* | ? | / | ? | -112* | 18µM*
COc1ccc(-n2cc(C(=O)NCc3ccccc3)c3ccccc3c2=O)cc1 | ? | / | / | / | / | -3%
CC(C)(CNC(=O)c1ccc(Br)o1)CNC(=O)c1ccc(Br)o1 | -18% | -1% | -9% | 16% | 33 | ?
CC(C)(C)SC(=O)C[C@@H]1NS(=O)(=O)OC2CCCCC21 (some centres undefined) | -26% | -9% | ? | -2% | -13 | ?
CNc1oc(-c2ccc(Cl)cc2)nc1C#N | -24% | -6% | ? | -8% | 13 | -15%
CCN(CC1COc2ccccc2O1)C(=S)NCCCN(C)C (centres undefined) | 18µM* | -15% | 19% | 0% | -13 | 16µM*
COc1ccc(-c2csc3ncnc(N4CCN(c5cccc(Cl)c5)CC4)c23)cc1 | 16µM* | -11% | ? | -1% | 10 | ?
CCCC(=O)Nc1ccc(NC(=S)NC(=O)c2ccccc2[N+](=O)[O-])cc1 | 29µM* | ? | ? | ? | 4 | ?
COC(=O)[C@]12CCCCC=C1N(Cc1cccc3ccccc13)C(=O)[C@H](CC(=O)NCc1ccccc1)C2 | 18µM* | ? | / | ? | ? | ?
O=C(Cn1ncc2c1-c1ccccc1OC2)N1CCN(c2ccccc2)CC1 | 16µM* | / | / | / | / | -30%
COc1cc(OC)cc(C(=O)Nc2ccccc2C(=O)NC2CC2)c1 | 16µM* | ? | ? | -28% | 11 | ?
CCCC(=O)Nc1ccc2c(c1)c1ccccc1n2CC | ? | -28% | -26% | -21% | -1 | ?
CCN(CC)C(=O)Cn1ncc2c1-c1ccccc1OC2 | ? | 0% | 7% | -4% | 0 | -3%
CC1CC(C)(C)CC2(C1)NC(=O)N(CC(=O)Nc1cc([N+](=O)[O-])ccc1F)C2=O (centres undefined) | 10µM* | -25% | 0% | -18% | -1 | 15µM*
Cc1noc(C)c1CSCC(=O)OCC(=O)Nc1ccc(OC(F)(F)F)cc1 | -10% | 8% | / | -1% | 16 | -17%
CCOC(=O)C1(CCCc2ccccc2)CCN(C(=O)c2n[nH]c(CC)c2C)CC1 | 13µM* | -19% | / | -4% | ? | 23µM*
Cc1ccc(NC(=O)CNc2ccccc2N2CCCC2=O)cc1S(=O)(=O)N1CCCCC1 | 15µM* | 3% | -26% | 10% | -5 | 16µM*
Clc1ccc(-c2ccc(/C=N/Nc3nncc(-c4ccccc4)n3)o2)cc1 | ? | 11% | 11% | 43% | 18 | ?
SMILES | DT40 TDP1 no CPT | HT1080 IDH1KD tx | ELG1 DNA repair | HT1080NT lethal | IL1B secr inh | DT40 TDP1 CPT
O=C1c2ccccc2C(c2nnnn2Cc2ccccc2)N1Cc1cccc(F)c1 (centres undefined) | ? | 7% | / | 1% | 37 | ?
CCC(=O)N1CCN(c2nc(-c3ccc(Cl)cc3)cs2)CC1 | 23µM* | ? | 2% | -4% | -2 | 23µM*
CC[N+]1(CC)CC2=Cc3c(ccc4ccccc34)CC2C1 (centres undefined) | 21µM* | -5% | 7% | 4% | -9 | ?
CCCCN1CC(COCc2ccccc2)Oc2ccccc2S1(=O)=O (centres undefined) | 23µM* | -1% | -21% | -13% | -14 | ?
CC1CCCCN1C(=O)CN1CCN(S(=O)(=O)c2ccc(Br)cc2Cl)CC1 (centres undefined) | -16% | 1% | ? | -7% | ? | ?
CC1CC(C)(C)CC2(C1)NC(=O)N(CC(=O)N1CCN(Cc3ccc(C#N)cc3)CC1)C2=O (centres undefined) | 5.2µM* | ? | -6% | ? | 0 | 8.2µM*
Cc1scc(-c2n[nH]c(=S)n2Cc2ccccc2)c1C | -5% | 0% | -12% | 0% | 26 | -23%
CC1(C(=O)Nc2ccc3c(c2)OCCO3)CCN1C(=O)c1ccco1 (centres undefined) | -11% | 19% | / | ? | 31 | -42%
CCC(C)c1ccc(OCC(=O)NNC(=O)C2CCCCC2)cc1 (centres undefined) | -2% | -1% | ? | -2% | -3 | 0%
CCC1(C2CCN(Cc3ccccn3)CC2)NC(=O)N(CC2COc3ccccc3O2)C1=O (centres undefined) | -7% | / | / | / | / | -7%[9.04 µM]
Cc1ccc(S(=O)(=O)c2nc(Nc3ccccc3)sc2Cl)cc1 | ? | -14% | -18% | -12% | 0 | ?
CN(C(=O)C1CCC(=O)N(Cc2ccccc2F)C1)C1CCOCC1 (centres undefined) | -23% | 19% | 5% | 16% | -6 | 8%
COc1cc(/C=N\NC(=O)c2ccccc2F)ccc1Oc1ccc([N+](=O)[O-])cn1 | 4.6µM* | 7.3µM* | -26% | 21µM* | -12 | 4.6µM*
COc1ccc(OC)c(NC(=O)c2ccc3c(Cl)c4c(nc3c2)CCCC4)c1 | -8% | / | / | / | / | -15%
COc1ccc(CNC(=O)COc2cc3c(c4oc(=O)cc(C)c24)CCC(C)(C)O3)cc1 | ? | 7% | ? | 9% | ? | ?
